From PubChem
The list is not random: actives were taken first. Their share in the collection is about 10%.
CtBP-E1A blk: inhibitors of CtBP/E1A interaction. AID 651724. 340,000 tested, 0.49% active. activity change, % (test concentration not listed). AlphaScreen GST-E1A/His-CtBP binding, 1536-well; stronger effect = lower value; in the data active = activity change below about -65%; inconclusive = mostly about -30% to -63%; note: % is set by controls: 0 for no effect and ±100 for the full control effect
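AlphaScreen with 125 nM GST-E1A and 125 nM His-CtBP (5X stocks) in Tris pH 8.0, 300 mM NaCl, BSA, Tween 20, TCEP. Compounds preincubated 2 h at 37 deg C, then glutathione donor/nickel acceptor beads added for 1 h at 37 deg C in dark.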
HP1b chromo inh: blocks HP1-beta chromodomain binding to methylated histone tails; P83916; AlphaScreen HP1-beta / biotin-H3K9me3 peptide binding; Potency, µM (top dose mostly 114 µM), for inactives: at the highest dose activity change, negative = inhibition, actives largely listed as inhibitors; 390,000 tested, 0.56% active; AID 540317; note: potency is the fitted concentration of half-maximal effect; nearly all actives have a fitted effect of over 70% in size
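Compound inhibition of the preformed complex between 50 nM HP1-beta and 50 nM biotinylated H3K9me3 peptide was read by AlphaScreen. Buffer was PBS pH 7.4 with 0.01% Tween-20. Incubations ran 30 min at room temperature, with 10 ug/mL donor/acceptor beads.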
G9a inh: G9a (human) methyltransferase inhibition. Potency, µM (titrated, usually from 102 µM), for inactives: top-dose activity, negative = inhibition, hits mostly inhibitors. G9a H3K9 monomethylation, AlphaScreen, 2 h. AID 504332. 350,000 tested, 8.8% active. Q96KQ7; note: potency is the fitted concentration of half-maximal effect; % is set by controls: 0 for no effect and ±100 for the full control effect; nearly all actives have a fitted effect of over 75% in size
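Step 1: enzyme (final 20 nM) with compound, 15 min RT. Step 2: substrate peptide 500 nM and SAM 20 uM, 2 h RT. Step 3: anti-H3K9me1 antibody and AlphaScreen beads, 10 min, then plate read.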
BAZ2B block: inhibitors of human BAZ2B bromodomain. Q9UIF8. AlphaScreen BAZ2B-H3K14Ac peptide displacement. Potency, µM (top dose mostly 114 µM), for inactives: top-dose activity change, negative = inhibition, usual class: inhibitors. 360,000 tested, 4.4% active. AID 504333; note: potency is the fitted concentration of half-maximal effect; % is set by controls: 0 for no effect and ±100 for the full control effect; nearly all actives have a fitted effect of over 60% in size
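AlphaScreen displacement of biotin-H3(5-23)K14Ac peptide (50 nM final) from BAZ2B (50 nM final) in PBS pH 7.4, 0.01% Tween-20; complex preformed 30 min RT, then compounds (top 110 uM) 30 min RT, beads 20 min dark.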
Six1-Eya2 blk: inhibitors of human Six1/Eya2 interaction; Q15475+O00167; AlphaScreen GST-Six1/His-Eya2 binding, biochemical; stronger effect = lower value; activity change, % (no concentration beside the values); 360,000 tested, 0.56% active; AID 651725; in the data active = activity change below about -65%; inconclusive = mostly about -30% to -63%; note: % is set by controls: 0 for no effect and ±100 for the full control effect
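Six1/Eya2 binding was read as AlphaScreen signal after compounds were pinned into GST-Six1 plus His-tagged Eya2 (5X stock 250/500 nM) in pH 8.0 Tris/NaCl/TCEP buffer, beads added, then incubated 1 h, 37 C, dark.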
JMJD2A Tudor: inhibitors of human JMJD2A Tudor domain. O75164. AlphaScreen JMJD2A-Tudor / H3K4me3 peptide binding. Potency, µM (highest dose often 114 µM), for inactives: at the highest dose activity change, negative = inhibition, actives largely listed as inhibitors. 390,000 tested, 4.4% active; note: potency is the fitted concentration of half-maximal effect; % is set by controls: 0 for no effect and ±100 for the full control effect; nearly all actives have a fitted effect of over 50% in size
Active calls of the source: *; [ ] = another dose, or the depositor's remark. Unless noted, calls come from the whole dose curve; as a rule, active = well fitted inhibition curve with a large enough effect; inconclusive = small, poorly fitted or top-dose-only effect; inactive = no such curve, though single readings can be large or run the other way.

What do the screens show for `CCOc1ccccc1OCC(=O)Nc1cc(S(=O)(=O)N2CCCCC2)ccc1OC`?
CtBP-E1A blk: 7; HP1b chromo inh: 13%; G9a inh: 7%[0.501 µM]; BAZ2B block: -5%; Six1-Eya2 blk: 2; JMJD2A Tudor: -4%

Results for Cc1cc(C(=O)COC(=O)Cc2c(F)cccc2Cl)c(C)n1C ?
CtBP-E1A blk: 10; Six1-Eya2 blk: -5

Results for CCOc1ccc(Cl)cc1CNCCNCCO ?
CtBP-E1A blk: 6; HP1b chromo inh: 28%; BAZ2B block: -35%; Six1-Eya2 blk: 1; JMJD2A Tudor: -24%

What do the screens show for `CC(=O)C1=C(O)C(=O)N(Cc2cccnc2)C1c1ccc(O)cc1` (stereo not drawn)?
HP1b chromo inh: 6%; G9a inh: 50µM*; BAZ2B block: 79µM*; Six1-Eya2 blk: -10; JMJD2A Tudor: -20%[11.4 µM]

How did O=C1c2ccccc2C(=O)N1c1cccc2ccncc12 do in these assays?
JMJD2A Tudor: -22%

Results for Cc1nc(CN2CCN(S(=O)(=O)c3c(Cl)cc(Br)cc3Cl)CC2)cs1 ?
CtBP-E1A blk: 1; HP1b chromo inh: 0%; G9a inh: 22µM*; BAZ2B block: 79µM*; Six1-Eya2 blk: -13; JMJD2A Tudor: 35µM*

What do the screens show for `O=C(CS(=O)(=O)c1cccc2nsnc12)NCc1ccccc1Cl`?
HP1b chromo inh: 30%[57 µM]; G9a inh: 0%[59 µM]; BAZ2B block: 1%; JMJD2A Tudor: -20%

Results for Cc1ccccc1OCC(=O)OCc1cc(=O)n2nc(C3CCCCC3)sc2n1 ?
HP1b chromo inh: 36%; G9a inh: 3%[59 µM]; BAZ2B block: -2%; JMJD2A Tudor: -8%

How did COc1ccc(NC(=O)CSc2nc3[nH]ncc3c(=O)[nH]2)cc1OC do in these assays?
CtBP-E1A blk: 5; HP1b chromo inh: 34%; G9a inh: 45µM*; BAZ2B block: -24%; Six1-Eya2 blk: -6; JMJD2A Tudor: inconclusive

How did Cc1[nH]c2ccc(F)cc2c1CCN1C(=O)OC(C)(C)C1(C)O (stereo not drawn) do in these assays?
CtBP-E1A blk: -1; HP1b chromo inh: 0%; G9a inh: 0%[12.7 µM]; BAZ2B block: -26%; Six1-Eya2 blk: -3; JMJD2A Tudor: -1%

How did CCOc1cccc2sc(N(CCCN(C)C)C(=O)c3ccc(S(=O)(=O)N(CC)Cc4ccccc4)cc3)nc12 do in these assays?
CtBP-E1A blk: inconclusive; HP1b chromo inh: -9%; G9a inh: 40µM*; BAZ2B block: inconclusive; Six1-Eya2 blk: -30; JMJD2A Tudor: 32µM*

How did COc1ccc(-c2csc(NC(=O)c3cc(C)oc3C)n2)cc1OC do in these assays?
CtBP-E1A blk: inconclusive; HP1b chromo inh: -21%; G9a inh: 50µM*; BAZ2B block: 35µM*; Six1-Eya2 blk: -16; JMJD2A Tudor: inconclusive

What do the screens show for `CCOC(=O)COn1c(=O)c(=O)n(OC)c2ccccc21`?
CtBP-E1A blk: -12; HP1b chromo inh: -26%; G9a inh: -2%[12.7 µM]; BAZ2B block: 12%; Six1-Eya2 blk: -2; JMJD2A Tudor: inconclusive

What do the screens show for `NS(=O)(=O)c1ccc(NC(=S)NC2CCCCCC2)cc1`?
CtBP-E1A blk: -1; HP1b chromo inh: -21%; G9a inh: inconclusive; BAZ2B block: -2%; Six1-Eya2 blk: 4; JMJD2A Tudor: -29%

Results for COc1ccc(-c2nc3ccccc3o2)cc1NC(=O)c1ccc(-c2cccc(Cl)c2C)o1 ?
HP1b chromo inh: 9%; G9a inh: -2%[59 µM]; BAZ2B block: -35%; JMJD2A Tudor: -7%

What do the screens show for `Nc1n[nH]c(N)c1N=Nc1cccc(C(F)(F)F)c1`?
CtBP-E1A blk: -1; HP1b chromo inh: -1%; G9a inh: 71µM*; BAZ2B block: 40µM*; Six1-Eya2 blk: -13; JMJD2A Tudor: inconclusive

Results for O=C(N/N=C/c1ccccn1)c1ccc(NC(=O)c2ccccc2Cl)cc1 ?
CtBP-E1A blk: inconclusive; HP1b chromo inh: -1%; G9a inh: 3%; BAZ2B block: -3%; Six1-Eya2 blk: inconclusive; JMJD2A Tudor: -29%

What do the screens show for `COC(=O)C(Cc1c[nH]c2ccccc12)NC(=O)c1ccc2nc[nH]c2c1` (stereo not drawn)?
CtBP-E1A blk: 0; HP1b chromo inh: 22%; G9a inh: -46%; BAZ2B block: -7%; Six1-Eya2 blk: -12; JMJD2A Tudor: -16%

What do the screens show for `COc1ccccc1CNCCSc1nnnn1C`?
HP1b chromo inh: 24%; G9a inh: 2%[59 µM]; BAZ2B block: -4%; JMJD2A Tudor: -10%

Results for Cc1ccc(CCNC(=O)CN(c2ccc(C(C)C)cc2)S(=O)(=O)c2c(C)nn(C)c2C)cc1 ?
HP1b chromo inh: 32%; G9a inh: 1%[59 µM]; BAZ2B block: -5%; JMJD2A Tudor: -16%

How did Cc1oc2c(c1C(=O)O)C(=O)c1ccccc1C2=O do in these assays?
CtBP-E1A blk: -1; HP1b chromo inh: 47%; G9a inh: 10µM*; BAZ2B block: 0%; Six1-Eya2 blk: 1; JMJD2A Tudor: -7%

What do the screens show for `COc1ccccc1OCC(=O)Nc1cc(C(F)(F)F)ccc1-n1cncn1`?
CtBP-E1A blk: 7; HP1b chromo inh: 44%; G9a inh: 45µM*; BAZ2B block: 0%; Six1-Eya2 blk: 1; JMJD2A Tudor: -3%

Results for CCN(CC)c1ccc(NC(=S)Nc2ccc(F)cc2)cc1 ?
CtBP-E1A blk: -20; HP1b chromo inh: 25µM*; G9a inh: 13µM*; BAZ2B block: 22µM*; Six1-Eya2 blk: inconclusive; JMJD2A Tudor: 35µM*

How did Cc1ccc(OCCCCN2CCC(C)CC2)cc1 do in these assays?
CtBP-E1A blk: 6; HP1b chromo inh: inconclusive; G9a inh: -32%; BAZ2B block: 50µM*; Six1-Eya2 blk: 5; JMJD2A Tudor: 3.2µM*

What do the screens show for `Cc1cccc2sc(NC(=O)C3CCN(S(=O)(=O)c4cc([N+](=O)[O-])ccc4Cl)CC3)nc12`?
CtBP-E1A blk: -7; HP1b chromo inh: inconclusive; G9a inh: 7.9µM*; BAZ2B block: inconclusive; Six1-Eya2 blk: -13; JMJD2A Tudor: 14µM*

What do the screens show for `CCc1ccccc1OCC(=O)Nc1ccc(N2CCCC2)cc1C`?
CtBP-E1A blk: -11; HP1b chromo inh: 7%; G9a inh: 3.2µM*; BAZ2B block: inconclusive; Six1-Eya2 blk: 10; JMJD2A Tudor: inconclusive
